From PubChem
HCV inh: qHTS Assay for Inhibitors of Hepatitis C Virus (HCV); Huh7.5.1 HCVcc-Cre infection, luciferase reporter, 44 h; Potency, µM (highest dose often 41.8 µM), usual class: inhibitors; hit rate 3.4% among 340,000
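Compounds are dispensed onto cells plated 4 h earlier at 1,000 per well, with HCVcc-Cre virus (about 0.5 moi) added next. Following 44 h of culture, luminescent signal is measured for 15 sec after 15 min with substrate at room temperature.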
NS1 inh: qHTS Assay for Inhibitors of Influenza NS1 Protein Function; Potency, µM (highest dose often 46.1 µM); hit rate 0.4% among 270,000; calls by dose curve; note: actives are rising curves; nearly all actives have a fitted effect of over 50% in size
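Read-out: OD600 growth recovery of NS1-expressing budding yeast. Cells grown overnight at 30C in -URA glucose medium, washed, resuspended and diluted 1:100 in 2% galactose assay medium, pH 6.0. Same strain lacking NS1 served as positive control.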
Vaccinia Venus: qHTS for Stage-Specific Inhibitors of Vaccinia Orthopoxvirus: Venus Reporter Primary qHTS; Vaccinia virus Venus reporter expression, fluorescence; Potency, µM (series often up to 36.5 µM), most hits filed as inhibitors; hit rate 0.46% among 330,000; calls by dose curve; tested in A549 cells; note: nearly all actives have a fitted effect of over 30% in size
Pf growth 96h: Primary qHTS for delayed death inhibitors of the malarial parasite plastid, 96 hour incubation. P. falciparum luciferase reporter growth, 96 h. hit rate 6.9% among 320,000. AID 504834, 2011. Potency, µM (top dose mostly 28.7 µM), actives largely listed as inhibitors
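96 h incubation, 37 C, 5% CO2, of luciferase-reporter P. falciparum-infected RBCs (2% hematocrit, 0.05% parasitemia final) with test compounds; endpoint luminescence.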
Pf growth 48h: Primary qHTS for delayed death inhibitors of the malarial parasite plastid, 48 hour incubation | P. falciparum luciferase growth in erythrocytes, 48 h | Potency, µM (highest dose often 28.7 µM), most hits filed as inhibitors | hit rate 5.9% among 310,000
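A one-generation exposure of luciferase-tagged malaria parasites in RPMI 1640/Albumax erythrocyte culture, 37 C and 5% CO2. Inhibition is inferred from decreased luminescence after adding detection reagent.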
VACV mCherry inh: qHTS for Stage-Specific Inhibitors of Vaccinia Orthopoxvirus: mCherry Reporter Primary qHTS | Vaccinia virus mCherry reporter infection, fluorescence | Potency, µM (highest dose often 36.5 µM), hits mostly inhibitors | hit rate 0.63% among 310,000 | AID 720579, 2013; calls by dose curve; tested in A549 cells; note: nearly all actives have a fitted effect of over 35% in size
Each line names hits and unclear results; the compound was inactive in the other large screens; ! = repeats disagree. In the library only some 11% were active in any assay of this set; here they are far more common. Unless noted, calls come from the whole dose curve; as a rule, active = well fitted inhibition curve with a large enough effect; inconclusive = small, poorly fitted or top-dose-only effect, or another doubt; inactive = no such curve, though single readings can be large or run the other way.

COc1ccc(NC(=O)C2CCCN(S(=O)(=O)c3ccc4c(c3)CCCN4C(C)=O)C2)cc1Cl (configuration not stated)	HCV inh 2.51µM, Pf growth 48h inconclusive
CC1(S(=O)(=O)O)CC(=O)c2ccccc2C1=O (configuration not stated)	Pf growth 96h 1.7µM, Pf growth 48h 15µM
Cc1cc(N2CCN(C)CC2)n2nc(-c3ccc(Cl)cc3)nc2n1	Vaccinia Venus inconclusive, Pf growth 48h inconclusive, VACV mCherry inh 7.9µM
CC1C(=O)N(Cc2ccccc2F)c2ccccc2N1C(=O)c1c(F)cccc1F (configuration not stated)	HCV inh inconclusive, Pf growth 96h inconclusive, Pf growth 48h inconclusive (no result: Vaccinia Venus, VACV mCherry inh)
COc1ccc(CNC(=S)Nc2ccccc2C)cc1	none (no result: Pf growth 96h)
O=C(c1cc(C2CC2)nn1-c1ccccc1)N1CCN(S(=O)(=O)c2ccccc2)CC1	HCV inh inconclusive, Pf growth 96h inconclusive, Pf growth 48h 15µM (no result: NS1 inh)
O=C(/C=C/c1ccc(OC2CSC2)cc1)c1ccccc1	Pf growth 96h inconclusive (no result: Vaccinia Venus, VACV mCherry inh)
Cc1ccc(S(=O)(=O)N2CCN(Cc3ccccn3)CC2)cc1	none
CN(C)c1ccc(C=C(c2nnnn2-c2ccccc2)c2nnnn2-c2ccccc2)cc1	Pf growth 48h 9.3µM
CC(=O)Nc1ccc(-c2csc(NC(=O)Cc3cccc(F)c3)n2)cc1	HCV inh 7.9µM, VACV mCherry inh inconclusive
COc1ccc(C2C(C(=O)N3CCCC3)c3cc(OC)c(OC)cc3C(=O)N2C)cc1OC (configuration not stated)	none
COc1cc(OC)c2c(-c3ccccc3)cc(=O)oc2c1C(CCN1CCCC1)c1ccc2c(c1)OCO2 (configuration not stated)	Vaccinia Venus inconclusive, Pf growth 96h 8.3µM, Pf growth 48h inconclusive
CCOC(=O)C1(CCOC)CCN(CC(C)Cc2ccc3c(c2)OCO3)CC1 (configuration not stated)	none
CSc1ccc(CNCC(O)c2ccccc2)cc1 (configuration not stated)	Pf growth 48h inconclusive
COc1ccc(OC)c(CCNC(=O)CCn2c(=O)c3cccn3c3ccc(F)cc32)c1	none (no result: HCV inh, NS1 inh, Pf growth 96h, Pf growth 48h)
O=S(=O)(Nc1nc2ccccc2s1)c1cc(F)ccc1F	Pf growth 96h inconclusive
CCOC(=O)Nc1ccc2c3c(cccc13)-c1ccccc1-2	HCV inh 10µM (no result: NS1 inh, Pf growth 96h, Pf growth 48h)
O=C(COc1cccc2c1CCN(Cc1ccccc1)C2=O)NCc1ccco1	Pf growth 48h inconclusive
CCCCC1(C)Nc2ccccc2-c2nc3ccccc3n21 (configuration not stated)	Pf growth 96h 1.31µM, Pf growth 48h 2.08µM, VACV mCherry inh inconclusive
CCc1ccccc1Nc1nc(N)nc(COC(=O)CCNS(=O)(=O)c2ccccc2)n1	Pf growth 96h inconclusive, Pf growth 48h 12µM (no result: NS1 inh)
CCc1ccccc1N1CC(c2nc3ccccc3n2CCCOc2ccc(Cl)cc2)CC1=O (configuration not stated)	none (no result: HCV inh, NS1 inh, Pf growth 96h, Pf growth 48h)
CS(=O)(=O)N1CCc2cc(-c3csc(NCC4CCCO4)n3)ccc21 (configuration not stated)	Pf growth 96h inconclusive, Pf growth 48h 9.3µM
CCOc1cc(CNCCO)cc(Br)c1OCc1ccc(Cl)cc1Cl	HCV inh inconclusive, Vaccinia Venus 13µM, Pf growth 48h 8.3µM (no result: VACV mCherry inh)
O=C1c2cc(CO)cc(O)c2C(=O)c2c(O[C@@H]3OC(CO)[C@@H](O)[C@@H](O)[C@@H]3O)cccc21 (some centres not stated)	none (no result: NS1 inh, Pf growth 96h, Pf growth 48h)
OCCN1CCN(CC(O)COc2ccc(C34CC5CC(CC(C5)C3)C4)cc2)CC1 (configuration not stated)	HCV inh 13µM, Vaccinia Venus inconclusive, Pf growth 96h 12µM, Pf growth 48h inconclusive
CC(C(=O)OCC(=O)c1ccc([N+](=O)[O-])cc1)N1C(=O)C2C3CCC(C3)C2C1=O (configuration not stated)	Pf growth 96h 10µM (no result: NS1 inh)
COc1cc(OC)c2ccc(=O)oc2c1C(CCN1CCCC1)c1ccc2c(c1)OCO2 (configuration not stated)	Pf growth 96h inconclusive, Pf growth 48h inconclusive
Cc1nn(-c2ccccc2)nc1C(=O)Oc1cc(C(F)(F)F)nn1-c1ccccc1	NS1 inh inconclusive, Pf growth 48h 0.37µM (no result: Vaccinia Venus, VACV mCherry inh)
COc1ccc(C2(C)NC(=O)N(CC(=O)c3cc(C)n(C4CC4)c3C)C2=O)cc1 (configuration not stated)	Pf growth 96h 3.7µM, Pf growth 48h inconclusive (no result: NS1 inh, Vaccinia Venus, VACV mCherry inh)
Fc1ccc(COc2ccc3ccccc3c2CNc2nn[nH]n2)cc1	Pf growth 48h inconclusive
O=C(Cc1cccs1)Nc1nc(-c2ccc(F)c(F)c2)cs1	HCV inh inconclusive, Pf growth 96h inconclusive, Pf growth 48h inconclusive, VACV mCherry inh inconclusive
COc1cc(C(CCN2CCCCC2)c2c(OC)cc(OC)c3c(C)cc(=O)oc23)cc(OC)c1OC (configuration not stated)	HCV inh inconclusive, Pf growth 96h 9.3µM, Pf growth 48h 8.3µM
COC(=O)c1ccc(NCc2c(O)ccc(O)c2Br)cc1Cl	HCV inh 11µM (no result: NS1 inh, Pf growth 96h, Pf growth 48h)
COC(=O)C1=C(c2cccc(OCc3ccccc3)c2)C[C@@H]2CC[C@H]1N2C(=O)NCCCc1ccccc1	HCV inh inconclusive, Vaccinia Venus inconclusive, Pf growth 96h inconclusive, Pf growth 48h 9.3µM (no result: NS1 inh)
C[C@H](NC(=O)c1nc[nH]c1C(=O)N[C@@H](Cc1ccccc1)C(=O)OC(C)(C)C)c1ccccc1	HCV inh inconclusive, NS1 inh inconclusive, Vaccinia Venus inconclusive, Pf growth 96h inconclusive, Pf growth 48h 3.29µM
Cc1ccc(NC2(c3nnnn3-c3c(C)cccc3C)CCCCC2)cc1	HCV inh inconclusive, Pf growth 96h inconclusive, Pf growth 48h 13.1µM
Cc1cc(C)n2cc(CSc3nnnn3-c3ccc(Cl)cc3)nc2n1	Vaccinia Venus inconclusive (no result: VACV mCherry inh)
NC1=NC(=O)C(=Cc2ccccc2)S1	none (no result: NS1 inh, Pf growth 96h, Pf growth 48h)
O=C1c2ccccc2NC(c2ccccc2Br)N1CCCN1CCOCC1 (configuration not stated)	HCV inh inconclusive, Pf growth 96h 10µM, Pf growth 48h inconclusive
COc1cc(OC)c2c(-c3ccccc3)cc(=O)oc2c1C(CCN1CCCC(C)C1)c1ccc(N(C)C)cc1 (configuration not stated)	Vaccinia Venus inconclusive, Pf growth 96h inconclusive, Pf growth 48h inconclusive
COc1ccc(O[C@H]2C=C[C@@H](c3ccccc3)O[C@@H]2COC(=O)CC/C(C)=N/O[C@@H](C)c2cc(-c3c(C)cc(C)cc3C)no2)cc1	Pf growth 96h 2.9µM, Pf growth 48h inconclusive (no result: Vaccinia Venus, VACV mCherry inh)
Cc1nn(-c2ccccc2)nc1C(=O)NNC(=O)c1ccc(C(F)(F)F)cc1	none
CCCC(=O)Nc1nc(-c2ccc3c(c2)CCN3S(C)(=O)=O)cs1	HCV inh 13µM
